Bioassay records (PubChem)
In the library only some 3% were active in any assay of this set; here they are far more common.
pS6 MEF inh – inhibitors of mTORC1 signaling in Tsc2-/- p53-/- MEF cells; Tsc2-/- p53-/- MEF, phospho-rpS6 immunofluorescence/PI, 24 h; 44,000 tested, 0.78% active; Potency, µM (highest dose often 38.3 µM), actives largely listed as inhibitors; note: nearly all actives have a fitted effect of over 50% in size
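Tsc2-/-, p53-/- MEFs (empty-vector stable line) in DMEM + 10% FBS were treated with compounds 24 h at 37 degree Celsius, fixed, and immunostained for phospho-rpS6 (Alexa-488) with propidium iodide counterstain. Laser-scanning cytometry gave % positive cells, normalized against 7.5 nM rapamycin and DMSO.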
p53null 39C kill – p53 null cell cytotoxicity, nonpermissive temperature | H1299 p53-null (neo) cells, 39C, ATPlite viability, 24 h | Potency, µM (titrated, usually from 46.1 µM), actives largely listed as cytotoxic | 55,000 tested, 0.97% active | AID 904; note: nearly all actives have a fitted effect of over 50% in size
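Temperature-shift cytotoxicity format: compound titrations on p53-null or A138V-expressing H1299 cells held 24 hr at 39C, cell ATP then measured, AC50 from Hill model.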
S16 viability – toxic to S16 Pmp22-F2sN Schwann cells. 43,000 tested, 0.48% active. S16 Pmp22-F2sN Schwann cells viability, CellTiter-Glo, 24 h. Potency, µM (series often up to 57.5 µM), most hits filed as cytotoxic; note: nearly all actives have a fitted effect of over 65% in size
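Used to flag compounds lowering reporter output through toxicity, this quantitative HTS measures ATP-based CellTiter-Glo luminescence in S16 Pmp22-F2sN Schwann cells after 24 h compound exposure at 37C.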
PMP22 txn prim – modulators of PMP22 gene transcription in S16 Schwann cells | S16 Pmp22-F2sN Schwann cells, FLuc/NLuc coincidence luminescence, 24 h | Potency, µM (top dose mostly 57.5 µM), hits mostly inhibitors | 43,000 tested, 2% active; active = clear falling dose curves in both reporters; inconclusive = both reporters move, but less clearly or upward; inactive = either reporter flat; the % is the NLuc reporter signal
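Rat S16 Pmp22-F2sN cells, 500-1,000/well in phenol red-free DMEM + 10% FBS, compound-treated 24 h (37C, 5% CO2). Luminescence: FLuc read, Stop&Glo added, NLuc read.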
OvCa metastasis – blocks SKOV3ip1 adhesion and invasion in omental model; SKOV3ip1-GFP adhesion/invasion on 3D omental model, fluorescence; Potency, µM (titrated, usually from 45.8 µM), hits mostly inhibitors; 46,000 tested, 0.1% active; note: nearly all actives have a fitted effect of over 65% in size
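qHTS, 4-pt dose (0.36-46 umol/L); SKOV3ip1-GFP, 1,200 cells/well, no FBS; primary omental fibroblast/mesothelial co-culture 48 h pre-grown; 2 h RT + 16 h 37 C; PBS wash, 4% PFA; GFP count 488/509 nm.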
p53null 32C tox – p53 null cell cytotoxicity, permissive temperature; H1299-neo p53 null cells, ATP luminescence, 24 h, 32C; 55,000 tested, 0.62% active; Potency, µM (top dose mostly 46.1 µM), hits mostly cytotoxic; AID 903; note: nearly all actives have a fitted effect of over 55% in size
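H1299-neo (p53-null) cells, 600/well, were pre-incubated overnight at 37C, then exposed to compounds at up to 46 uM for 24 hr at 32C. Viability was measured as ATP content by luminescence, and AC50 values came from Hill fits.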
NLuc saturating – NanoLuc enzyme inhibition artifact for PMP22 screen; shares compounds with PMP22 txn prim; Secreted NLuc enzyme (filtered S16 cell medium), Nano-Glo luminescence; Potency, µM (highest dose often 57.5 µM), most hits filed as inhibitors; 690 tested, 4% active; AID 1508638
NLuc Km ctr – counter-screen for PMP22 expression modulators: NanoLuc inhibition at Km | 690 tested, 5% active | Potency, µM (titrated, usually from 57.5 µM), usual class: inhibitors | secreted NLuc enzyme, coelenterazine luminescence, Km conditions | shares compounds with PMP22 txn prim
FLuc ctr PMP22 – counter-screen for PMP22 expression modulators: firefly luciferase inhibition | Potency, µM (top dose mostly 57.5 µM), most hits filed as inhibitors | shares compounds with PMP22 txn prim | purified P. pyralis FLuc, luminescence, 10 min | AID 1508640 | 690 tested, under 10 active
Target sequence (P08659 whole entry, looked up): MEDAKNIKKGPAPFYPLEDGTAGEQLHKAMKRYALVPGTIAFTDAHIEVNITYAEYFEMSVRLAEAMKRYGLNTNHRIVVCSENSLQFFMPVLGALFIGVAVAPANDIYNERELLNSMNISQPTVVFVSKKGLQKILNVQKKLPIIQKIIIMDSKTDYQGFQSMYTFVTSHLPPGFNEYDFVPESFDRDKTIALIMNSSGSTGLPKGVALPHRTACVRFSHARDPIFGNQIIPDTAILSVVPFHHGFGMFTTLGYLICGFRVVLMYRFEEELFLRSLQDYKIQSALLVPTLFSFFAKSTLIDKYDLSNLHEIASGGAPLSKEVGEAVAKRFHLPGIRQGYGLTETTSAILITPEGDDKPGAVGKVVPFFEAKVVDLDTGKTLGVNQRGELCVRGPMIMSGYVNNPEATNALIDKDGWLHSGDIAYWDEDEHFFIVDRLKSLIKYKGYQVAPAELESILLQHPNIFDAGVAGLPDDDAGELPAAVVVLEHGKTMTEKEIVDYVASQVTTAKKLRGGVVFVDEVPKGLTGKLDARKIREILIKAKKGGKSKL
S16 viab conf – confirmation of cytotoxicity in S16 Pmp22-F2sN Schwann cells (luciferase reporters placed in the Pmp22 gene) | shares compounds with PMP22 txn prim | S16 Schwann cells viability, CellTiter-Glo ATP luminescence, 24 h | Potency, µM (top dose mostly 57.5 µM), most hits filed as cytotoxic | 690 tested, 7% active
PMP22 txn cnf – PMP22 transcription modulation, confirmatory | shares compounds with PMP22 txn prim | S16 Schwann cells Pmp22-F2sN, dual luciferase, 24 h | 690 tested, 22% active | Potency, µM (doses to about 57.5 µM), most hits filed as inhibitors; active = clear falling dose curves in both reporters; inconclusive = both reporters move, but less clearly or upward; inactive = either reporter flat; the % is the FLuc reporter signal
PMP22 prot conf – confirmation of modulators of rat PMP22 protein expression. shares compounds with PMP22 txn prim. S16 Schwann cells Pmp22-HiBiT, luminescence, 48 h. Potency, µM (titrated, usually from 27.9 µM), usual class: inhibitors. 95 tested, under 10 active. AID 1508647
Target sequence (P25094 whole entry, looked up): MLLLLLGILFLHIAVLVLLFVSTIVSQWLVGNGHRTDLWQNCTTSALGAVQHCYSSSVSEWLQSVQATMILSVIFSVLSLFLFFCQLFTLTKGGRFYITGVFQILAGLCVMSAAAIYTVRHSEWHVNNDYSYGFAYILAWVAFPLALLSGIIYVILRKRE
Large screens that a line does not name were inactive (follow-up assays come after a bar, where shown). Unless noted, calls come from the whole dose curve; as a rule, active = well fitted curve in the direction sought with a large enough effect; inconclusive = small, poorly fitted or top-dose-only effect, or another doubt; inactive = no such curve, though single readings can be large; an effect the other way counts as inactive or inconclusive.

COc1ccc(Nc2ncc(C(=O)N3CCN(c4cccc(Cl)c4)CC3)c3ccccc23)cc1	PMP22 txn prim 14µM | NLuc saturating inconclusive | NLuc Km ctr inactive | FLuc ctr PMP22 inactive | S16 viab conf inactive | PMP22 txn cnf inconclusive
CC(C)(C)c1ccc(C(=O)NCC(c2cccs2)S(=O)(=O)c2ccccc2)cc1 (stereo unspecified)	S16 viability inconclusive, PMP22 txn prim inconclusive
c1ccc(-c2oc3ncnc(NC[C@@H]4CCCO4)c3c2-c2ccccc2)cc1	none (no result: pS6 MEF inh, p53null 39C kill, S16 viability, PMP22 txn prim, p53null 32C tox)
COc1ccc(OC)c(NC(=O)Cn2c(=O)c3cccn3c3ccccc32)c1	PMP22 txn prim inconclusive | NLuc saturating inconclusive | NLuc Km ctr inconclusive | FLuc ctr PMP22 inactive | S16 viab conf inactive | PMP22 txn cnf inactive
Cc1cccc(Nc2c3c(nc4nncn24)CCC3)c1C	PMP22 txn prim inconclusive | NLuc saturating inconclusive | NLuc Km ctr inactive | FLuc ctr PMP22 inactive | S16 viab conf inactive | PMP22 txn cnf inconclusive | PMP22 prot conf inactive
O=C(O)C(O)Cc1ccc(O)c(O)c1 (stereo unspecified)	none (no result: pS6 MEF inh, p53null 39C kill, S16 viability, PMP22 txn prim, p53null 32C tox)
COc1ccc(S(=O)(=O)N(C(=O)c2ccncc2)c2ccc3oc4c(c3c2)CCCC4)cc1	none (no result: pS6 MEF inh, p53null 39C kill, S16 viability, PMP22 txn prim, OvCa metastasis)
Cc1cccc2c1-c1sc(C(=O)NCCCN3CCN(c4ccccc4F)CC3)cc1CO2	p53null 39C kill inconclusive, S16 viability inconclusive, PMP22 txn prim inconclusive, OvCa metastasis inconclusive
COc1ccccc1Cn1cc(C(=O)c2ccc(Cl)cc2)c(=O)c2cc3c(cc21)OCCO3	PMP22 txn prim inconclusive
O=S(=O)(c1ccc(Cl)cc1)N1CCC(c2ccncc2)CC1	none
COc1ccc2nc(NC(=O)c3nc(SCc4cccc(C)c4)ncc3Cl)sc2c1	PMP22 txn prim 10µM | NLuc saturating inactive | NLuc Km ctr inactive | FLuc ctr PMP22 inactive | S16 viab conf inconclusive | PMP22 txn cnf inconclusive
COc1ccc(N2CCN(C(=O)C3CCCN(S(=O)(=O)c4ccc5c(c4)oc(=O)n5C)C3)CC2)cc1 (stereo unspecified)	PMP22 txn prim inconclusive
COc1ccc(Cl)cc1NC(=O)CCCS(=O)(=O)c1nc(-c2ccc(OC)c(OC)c2)cc(C(F)(F)F)n1	pS6 MEF inh 13µM, p53null 39C kill inconclusive, S16 viability inconclusive, PMP22 txn prim 5µM, OvCa metastasis inconclusive, p53null 32C tox inconclusive | NLuc saturating inactive | NLuc Km ctr inactive | FLuc ctr PMP22 inactive | S16 viab conf inconclusive | PMP22 txn cnf 9.3µM | PMP22 prot conf inactive
COc1ccccc1-c1cc(C(F)(F)F)nc(S(=O)(=O)CCCC(=O)Nc2ccccc2F)n1	pS6 MEF inh 16µM, p53null 39C kill inconclusive, S16 viability inconclusive, PMP22 txn prim 8.9µM, OvCa metastasis inconclusive, p53null 32C tox inconclusive | NLuc saturating inconclusive | NLuc Km ctr inconclusive | FLuc ctr PMP22 inactive | S16 viab conf inconclusive | PMP22 txn cnf 6.9µM | PMP22 prot conf inactive
Cc1ccc(CNC(=O)c2nc(S(=O)(=O)Cc3ccc(C)cc3)ncc2Cl)cc1	p53null 39C kill inconclusive, S16 viability inconclusive, PMP22 txn prim 10.1µM | NLuc saturating inactive | NLuc Km ctr inactive | FLuc ctr PMP22 inactive | S16 viab conf inactive | PMP22 txn cnf 17.3µM | PMP22 prot conf inactive
O=C(CSc1nc2c([nH]c3ccccc32)c(=O)n1-c1ccc(Cl)cc1)NC1CCCCC1	S16 viability inconclusive, PMP22 txn prim 13µM | NLuc saturating inactive | NLuc Km ctr inactive | FLuc ctr PMP22 inactive | S16 viab conf inconclusive | PMP22 txn cnf 17µM
CCCCN(CC)C(=O)CSc1nc2n[nH]c(C)c2c(=N)n1-c1ccc(CC)cc1	S16 viability inconclusive, PMP22 txn prim 17µM, p53null 32C tox inconclusive | NLuc saturating inconclusive | NLuc Km ctr inconclusive | FLuc ctr PMP22 inactive | S16 viab conf inactive | PMP22 txn cnf inconclusive
Cc1ccc(CS(=O)(=O)c2ncc(Cl)c(C(=O)Nc3nc4ccc(F)cc4s3)n2)cc1	p53null 39C kill inconclusive, S16 viability inconclusive, PMP22 txn prim 5.39µM | NLuc saturating inactive | NLuc Km ctr inconclusive | FLuc ctr PMP22 inactive | S16 viab conf inconclusive | PMP22 txn cnf 16.5µM | PMP22 prot conf inconclusive
COc1ccc(C)cc1NC(=O)Cn1c(=O)cc(C)c2c(C)nn(C)c21	PMP22 txn prim 7.61µM | NLuc saturating inactive | NLuc Km ctr inactive | FLuc ctr PMP22 inactive | S16 viab conf inactive | PMP22 txn cnf inconclusive
Cc1oc(-c2cccc(Cl)c2)nc1CN1CCC(C(=O)NCCc2ccc(Cl)cc2)CC1	none
C=C[C@@H]1CN2CCC1C[C@H]2[C@H](O)c1ccnc2ccc(OC)cc12 (stereo partly specified)	none (no result: pS6 MEF inh, p53null 39C kill, S16 viability, PMP22 txn prim, p53null 32C tox)
O=C1CC(c2ccccc2)Cc2[nH]c(=O)c(-c3nc(-c4ccc(F)cc4)cs3)cc21 (stereo unspecified)	pS6 MEF inh inconclusive, PMP22 txn prim 3.4µM | NLuc saturating inconclusive | NLuc Km ctr inconclusive | FLuc ctr PMP22 inactive | S16 viab conf inactive | PMP22 txn cnf inconclusive
